# The list is not random: actives were taken first. Their share in the collection is about 3.5%.
# MITF primary = blocks human microphthalmia-associated transcription factor | inhibition, % at 2.6 µM | actives 0.91% (n = 650,000) | AID 1259374 | O75030 | AlphaScreen MITF homodimerization, bead proximity signal; in the data active = inhibition above about 50%;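 note: 0% = vehicle wells with protein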
# Target sequence (O75030 whole entry, looked up): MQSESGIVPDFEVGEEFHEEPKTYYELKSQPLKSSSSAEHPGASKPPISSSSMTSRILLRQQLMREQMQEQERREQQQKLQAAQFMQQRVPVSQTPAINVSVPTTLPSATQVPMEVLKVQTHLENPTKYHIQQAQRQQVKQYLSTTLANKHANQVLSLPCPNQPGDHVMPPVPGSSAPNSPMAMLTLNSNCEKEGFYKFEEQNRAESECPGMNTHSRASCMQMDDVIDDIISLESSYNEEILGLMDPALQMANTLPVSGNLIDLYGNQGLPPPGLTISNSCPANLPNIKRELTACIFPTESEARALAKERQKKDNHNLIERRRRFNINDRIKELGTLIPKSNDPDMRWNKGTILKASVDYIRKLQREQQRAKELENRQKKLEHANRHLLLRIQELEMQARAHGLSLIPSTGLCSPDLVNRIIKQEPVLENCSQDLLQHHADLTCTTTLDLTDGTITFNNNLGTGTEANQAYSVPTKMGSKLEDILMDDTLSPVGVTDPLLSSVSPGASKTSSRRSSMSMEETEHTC
# TEAD-YAP block = TEAD-YAP interaction inhibition. HEK-TIYL cells, TEAD-Gal4/YAP UAS-luciferase luminescence. inhibition, % at 9.12 µM. actives 1.4% (n = 640,000); in the data active = inhibition above about 32%;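 note: 0% = median of test compound wells and 100% = reference inhibitor wells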
# FBW7 act = activators of human E3 ligase FBW7. actives 0.13% (n = 650,000). Q969H0. AlphaScreen FBW7–phospho-cyclin E peptide binding, activator screen. normalized activity (activation), % at 26.1 µM. AID 1259310; in the data active = normalized activity above about 1.9%;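 note: purified mutant Fbw7 with reduced substrate affinity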
# GPR151 ag = activators of human GPR151; PathHunter beta-arrestin GPR151 cells, luminescence; activation, % at 11.2 µM; actives 1% (n = 650,000); AID 1508602; in the data active = activation above about 4.9%;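 note: 0% = median of compound wells and 100% = cells with positive control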
# Numbers without * were called inactive.
SMILES,MITF primary,TEAD-YAP block,FBW7 act,GPR151 ag
COc1cc(NC(=O)c2ccc3nc(-c4ccc(C(=O)N5CCN(C)CC5)cc4)sc3c2)cc(OC)c1OC,13,52*,0,0
CC1CN(C2CCN(Cc3ccc(Br)cc3)CC2)CC(C)O1 (configuration not stated),46,5,0,2
Brc1ccc(-c2cn3c4ccccc4nc3n2CCCN2CCCCC2)cc1,7,-2,2.2*,-2
CC(C)c1ccc(/C=C2\CC/C(=C\C=N\N(C)C)C2=O)cc1,-13,-6,0,-1
COc1cc(COc2cc3oc(=O)c4c(c3cc2Cl)CCCC4)cc(OC)c1OC,0,-2,0,0
COc1ccc(NC(=O)CSc2nc3ccccc3c(=O)n2CC2CCCO2)c(OC)c1 (configuration not stated),0,4,0,1
Cc1cc(C(F)(F)F)nc2sc(C#N)c(N)c12,-2,-15,0,1
COc1ccc(CNc2ccc3ncc(-c4ccncc4)n3n2)cc1,-1,66*,0,0
C#CCN(C)C(=O)c1c(C)nc2sccn12,19,10,1.9*,0
COc1cccc(CN2CCC(N3CCCC3)CC2)c1OC,20,3,0,2
C=CCn1c(SCC(=O)N2CCOCC2)nnc1-c1ccccc1O,4,-5,1,-1
O=C(CCCC(=O)OCC(=O)c1ccccc1)Nc1ccccc1,4,-1,0,0
O=C1c2cccc3cccc(c23)C(=O)N1Cc1ccco1,16,-4,0,-2
Cc1nc(N2CCN(C)CC2)c2c3c(sc2n1)CCC3,1,11,0,1
COc1ccc(Nc2nc(Nc3cccc(F)c3)nc(N3CCOCC3)n2)cc1,7,3,0,-1
COc1c(C)cc(C(=O)C2CCCN(S(=O)(=O)c3cccs3)C2)cc1C (configuration not stated),-4,52*,0,0
COc1ccc(OC)c(NC(=O)c2cnc(N3CCN(c4ccccn4)CC3)c3ccccc23)c1,2,46*,0,3
COCCCNC(=O)c1ccc2c(c1)N(Cc1ccccc1C)C(=O)CS2,-1,20,0,-1
O=C(NCCCl)NNC(=O)c1cc(-c2cccs2)nc2ccccc12,5,-7,0,-2
COc1ccccc1N=c1scc(-c2ccc3c(c2)NC(=O)CO3)n1CC1CCCO1 (configuration not stated),26,1,1,4
CCOc1ccc(NC(=O)c2cccc3ccccc23)c([N+](=O)[O-])c1,25,43*,0,-2
CN(Cc1ccccc1)CC(O)COc1ccc(CN2CCCC2)cc1 (configuration not stated),1,7,0,-1
Nc1ncc(-c2ccccc2)nc1N1CCC(C(=O)O)CC1,-7,-22,0,0
CS(=O)(=O)c1cnc(-c2ccncc2)nc1-c1ccc(C(F)(F)F)cc1,8,-5,0,-2
Cc1noc(/C=C/N(C)C)c1S(=O)(=O)N(C)C(c1ccccc1)c1ccccc1,9,11,0,0
SMILES,MITF primary,TEAD-YAP block,FBW7 act,GPR151 ag
Cc1ccccc1-c1cnnc(NCC2CCCN(c3ncccn3)C2)n1 (configuration not stated),5,14,0,-1
CCN(CC)C(=O)C1CCCN(c2nc(NC3CC3)c3ncn(-c4ccsc4)c3n2)C1 (configuration not stated),10,9,0,-1
CC1=C(C(=O)Nc2ccc(Br)cn2)C(c2cccs2)C2=C(CC(C)(C)CC2=O)N1 (configuration not stated),0,35*,0,0
CCOC(=O)c1ccccc1NC(=O)c1ccoc1C,11,7,0,1
CCCCS(=O)(=O)/C=C\C=C\S(=O)(=O)CCCC,0,90*,0,1
CCOc1ccccc1C(=O)Nc1cc(C)nn1-c1nc2ccccc2[nH]1,-2,54*,0,2
COc1ccccc1/C=C/c1nn2c(COc3ccccc3)nnc2s1,-10,-5,1,1
Cc1ccc2nc(-c3ccccc3)[nH]c2c1,-1,51*,0,-11
Cc1cccc(N2CCN(C(=O)c3ccc(S(=O)(=O)c4ccc(F)cc4)c([N+](=O)[O-])c3)C(C)C2)c1 (configuration not stated),14,54*,0,3
COCCn1c(C)cc(C(=O)COC(=O)c2ccc[nH]c2=O)c1C,2,62*,0,0
COc1ccc(CN(C)Cc2nc(CCc3ccccc3)no2)c2cccnc12,6,35*,1,-1
COP(=O)(CN(Cc1ccccc1)C(=O)Nc1ccc(C)c(C)c1)OC,-2,-12,0,0
CC(NC(=O)c1cnc2ccccn12)c1ccc(F)cc1 (configuration not stated),24,11,2.8*,0
COc1ccc(CCNC(=O)CSc2nnc3cc(C)c4ccccc4n23)cc1OC,-16,-18,0,1
COc1ccc(CNC(=O)CCS(=O)(=O)c2ccc3c(c2)n(C)c(=O)c(=O)n3C)cc1,-11,4,0,0
COc1ccc(Cl)cc1NC(=O)c1ccc(F)cc1,16,5,2.3*,0
CC(C)CC[n+]1ccccc1/C=C/c1ccc(N(C)C)cc1,6,91*,0,1
COc1ccccc1N=C/C(C(=O)C(F)(F)F)=C(\O)c1cccs1,13,50*,1,-2
CCOc1c(Br)cc(/C=C2/SC(=O)N(C(C)C(=O)OC)C2=O)cc1OC (configuration not stated),11,-7,0,-1
CC(=O)Nc1ccc(Nc2ccnc(Nc3ccc4ncccc4c3)n2)cc1,5,37*,0,-1
CC1CC(C(O)c2ccccn2)C(=O)C(C(O)c2ccccn2)C1 (configuration not stated),-4,40*,0,-1
CNc1c(-c2nc(-c3ccc(OC)cc3)n[nH]2)nnn1Cc1ccccc1Cl,13,46*,0,1
O=C(c1ccc2cncc(-c3cc4ccccc4o3)c2n1)N1CCOCC1,18,23,-1,1
O=C(N/C(=C/c1ccccc1O)C(=O)N1CCCCC1)c1ccccc1,-12,74*,1,-6
CCN(c1ccccc1)S(=O)(=O)c1ccc2c(c1)oc(=O)n2C,-10,7,0,0
SMILES,MITF primary,TEAD-YAP block,FBW7 act,GPR151 ag
Oc1ccc(C2NN=C(Cc3ccccc3)S2)c(O)c1 (configuration not stated),102*,8,0,0
CCS(=O)(=O)N1CCN(Cc2nc(-c3ccc(Cl)cc3)cs2)CC1,-3,33*,0,0
Cc1nc2cc(C(=O)OCC(=O)Nc3ccc(C#N)cc3)ccc2n1-c1ccccc1,4,-1,0,-1
Cc1ccc2nc(-c3ccc4ccccc4c3)cn2c1,2,94*,0,-6
CCCCN1/C(=C/c2ccc3ccccc3[n+]2CC)Sc2cc(NC(C)=O)ccc21,18,16,0,0
CCOc1ccc(CN2CCN(S(=O)(=O)CC)CC2)cc1OC,37,-5,0,-1

# From PubChem BioAssay
